Rows were chosen to be rich in hits. Some 22% of all compounds tested hit in one or more screens of this group.
CYP2C19 inh: inhibitors of human CYP2C19 | inhibition, % at 5 µM | P33261 | 96,000 compounds, 21% hits | CYP2C19 Supersomes, luciferin-H EGE luminescence, 30 min | AID 778;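 active = CYP2C19 inhibition above a set limit at 5 µM in the primary screen, cut at about 50% in these data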;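 note: plate controls were negative control wells for no effect and 2.5 mM tranylcypromine positive control for full effect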
CYP2C9 act: CYP2C9 (human) activation. P11712. recombinant CYP2C9, luciferin-H conversion, luminescence; hits give high values; factor 1 = untreated enzyme, 0 = blocked. activation factor at 5 µM. 96,000 compounds, 1.4% hits. AID 1024;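 active = activation factor of 2 or more for CYP2C9 at a 5 µM dose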;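 note: 0 = sulfaphenazole-blocked wells and 1 = vehicle-only wells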
Target sequence (P11712 whole entry, looked up): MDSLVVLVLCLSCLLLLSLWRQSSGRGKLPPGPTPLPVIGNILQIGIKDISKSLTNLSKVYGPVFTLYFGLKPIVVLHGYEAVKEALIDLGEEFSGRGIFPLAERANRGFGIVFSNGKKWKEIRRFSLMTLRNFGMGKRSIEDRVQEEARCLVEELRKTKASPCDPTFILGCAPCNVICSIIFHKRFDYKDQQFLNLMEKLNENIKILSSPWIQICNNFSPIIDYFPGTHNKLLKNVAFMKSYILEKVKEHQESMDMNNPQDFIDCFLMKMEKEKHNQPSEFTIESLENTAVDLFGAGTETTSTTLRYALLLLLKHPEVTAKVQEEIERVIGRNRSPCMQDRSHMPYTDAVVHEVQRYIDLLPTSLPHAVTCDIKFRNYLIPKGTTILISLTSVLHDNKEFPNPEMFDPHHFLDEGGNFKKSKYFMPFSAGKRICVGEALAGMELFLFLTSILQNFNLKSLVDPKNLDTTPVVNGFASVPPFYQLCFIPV
Measles CPE: protection of cells from measles virus; Measles virus-infected cells, CPE protection, absorbance; protection (pct of control), % at 4 µM; 140,000 compounds, 1.5% hits; in the data active = protection mostly above about 24%, no sharp cut-off; inactive = mostly below about 26%
CYP2C9 inh: inhibitors of human CYP2C9; CYP2C9 Supersomes, luciferin-H conversion, luminescence; 96,000 compounds, 20% hits; inhibition, % at 5 µM; AID 777; P11712;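 active = blocking of liver enzyme CYP2C9 beyond about 50% at 5 µM, limit read from the data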
CYP2C19 act: activators of human cytochrome P450 2C19; P33261; recombinant CYP2C19, luciferin-H EGE luminescence; hits give high values; 0 = fully inhibited enzyme, 1 = untreated enzyme; activation factor at 5 µM; 96,000 tested, under 10 active;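 active = activation factor of at least 2 at 5 µM in the primary screen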;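 note: 0 = wells with 2.5 mM tranylcypromine and 1 = vehicle-only wells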
* marks the source's active call; other numbers are inactive results; · = no result shown.

SMILES	CYP2C19 inh	CYP2C9 act	Measles CPE	CYP2C9 inh	CYP2C19 act
Cc1cccc(-c2noc(CCc3ccccc3)n2)c1	-14.5	1.2	4.1	-16.6	1.1
CC(NC(=O)c1ccccc1)c1ccc(F)cc1 (configuration not stated)	·	·	7.7	·	·
O=C(COC(=O)c1cccc(C(F)(F)F)c1)NCc1ccccc1	·	·	22.1	·	·
CC1=C(C(=O)OCc2ccccc2)C(c2ccc(Cl)cc2Cl)NC(=O)N1CCCC(=O)O (configuration not stated)	·	·	2.3	·	·
O=C(COC(=O)[C@@H]1CC(O)CN1S(=O)(=O)c1ccc([N+](=O)[O-])cc1)NC12CC3CC(CC(C3)C1)C2 (some centres not stated)	·	·	4.4	·	·
Fc1cccc2sc(N3CCOCC3)nc12	·	·	4.2	·	·
COc1ccc(-c2nnc(SCC(=O)Nc3ccccc3OC)o2)cc1	·	·	21.7	·	·
COc1cccc(-n2ccnc2SCC(=O)Nc2ccccc2)c1	80.4*	0.5	·	46.6	0.2
COc1ccc(NC(=O)CC2C(=O)N(CCc3ccccc3)C(=S)N2Cc2cccnc2)cc1 (configuration not stated)	89.5*	0.1	19.0	91.7*	0.1
COc1cccc2cc(C(=O)N3CCN(C/C=C/c4ccccc4)CC3)c(=O)oc12	35.4	2.9*	5.2	-186.7	0.6
CCc1nc(SCC(=O)N2c3ccccc3CC2C)c2c(C)c(C)sc2n1 (configuration not stated)	63.5*	0	27.2	99.2*	0.4
O=S(=O)(c1ccc(S(=O)(=O)N(Cc2ccc(F)cc2)C2CCCC2)cc1)N1CCCC1	67.9*	0.2	11.3	77.4*	0.3
COc1cc(C)c(S(=O)(=O)N2CCCC2)cc1C	88.3*	1.5	4.5	-45.8	0.1
Cc1cccc(NC(=O)c2ccc(N(C)C3CCCCC3)c([N+](=O)[O-])c2)n1	3.4	0.8	3.3	19.6	1
COc1ccc(C2N=C(c3ccccc3)C(C)(C)N2O)cc1 (configuration not stated)	83.1*	0.9	35.2	12.1	0.2
O=C(CNS(=O)(=O)c1cccs1)N1CCc2ccccc2C1	53.2*	1.1	24.9	-13.0	0.5
COc1ccc(C)cc1NCC(=O)Nc1ccc(C(C)(C)C)cc1	·	·	27.8	·	·
COc1ccc(N(CC(=O)Nc2cccc(SC)c2)S(C)(=O)=O)cc1Cl	59.0*	0.9	3.9	13.0	0.4
O=C(c1ccco1)N1CCC(c2ccccc2)C1 (configuration not stated)	78.1*	0.5	4.2	51.2*	0.2
CCOCCCNS(=O)(=O)c1ccc2c(c1)oc(=O)n2CC(=O)OCC	-10.2	0.8	6.4	18.9	1.1
COc1ccccc1OCCSc1nnc(C)n1-c1ccccc1	77.4*	1.4	13.6	-41.9	0.2
N#C/C(=C\c1ccc(Cl)cc1)c1nc2ncccc2[nH]1	14.7	0.4	0.5	60.7*	0.9
CCc1nc2ccc(C(=O)NCc3ccco3)cc2nc1CC	6.7	1.1	0.9	-14.2	0.9
CCN1CCN(C(c2ccccc2OC)c2nnnn2C2CCCCC2)CC1 (configuration not stated)	-17.3	1.1	2.3	-14.2	1.2
Cc1cc(C)cc(NC(=O)CCCSc2nc3ccccc3[nH]2)c1	·	·	1.8	·	·
SMILES	CYP2C19 inh	CYP2C9 act	Measles CPE	CYP2C9 inh	CYP2C19 act
Cc1ccc(NCc2nnc(SCCN3CCCCC3)n2CC2CCCO2)c(C)c1 (configuration not stated)	-8.6	1	19.4	-2.3	1.1
COc1cc(/C=N/NC(=O)CN(Cc2ccco2)S(=O)(=O)c2ccccc2)ccc1O	·	·	16.6	·	·
COc1ccc(S(=O)(=O)NN=C2CCCC2)cc1	32.4	1.1	4.7	-6.4	0.7
CCOC(=O)COc1ccccc1/C=C\[N+](=O)[O-]	·	·	1.7	·	·
O=C(N/N=C/C=C/c1ccccc1)c1cccc(Br)c1	-17.7	1.3	25.1	-25.6	1.2
CNC(=O)CN(c1ccc(C(C)C)cc1)S(C)(=O)=O	60.7*	1.1	4.9	-9.7	0.4
Cc1ccc(C(=O)N/C(=C\c2sccc2C)C(=O)NCc2ccco2)cc1	18.1	0.7	60.8*	34.5	0.8
Cc1ccc(NC(=O)c2cc(-c3ccco3)on2)cc1C	-17.9	1.5	14.1	-50.5	1.2
COc1c(Cl)cc(C(=O)Nc2ccccc2C(=O)O)cc1Cl	4.9	0.3	5.0	72.8*	1
COc1cccc(CNc2nc3ccccc3n2CCN2CCCCC2)c1OC	·	·	6.0	·	·
Cc1ccc(C2N(C)c3ccccc3-c3nc4ccccc4n32)o1 (configuration not stated)	86.9*	0.1	6.6	92.6*	0.1
O=C(C(=C1NCCN1)n1cncn1)c1ccccc1	·	·	1.6	·	·
Cc1cc(C(=O)CN2CCCC(C)C2)c(C)n1-c1ccc(F)cc1 (configuration not stated)	·	·	7.1	·	·
Cc1ccc(-n2ncc(C#N)c2/N=C/N(C)C)cc1	19.3	1.2	8.5	-18.9	0.8
O=C(Nc1ccc(N2CCOCC2)cc1)c1cccc(S(=O)(=O)N2CCC(Cc3ccccc3)CC2)c1	45.6	0.4	10.1	63.5*	0.5
CCOc1ccccc1NC(=O)c1ccc(S(=O)(=O)N2CCOCC2)cc1	3.9	1.3	6.0	-26.9	1
CCN(CC)S(=O)(=O)c1cccc(C(=O)N[C@H](C(=O)OCC(=O)Nc2ccccc2)C(C)C)c1	93.1*	0	9.2	98.8*	0.1
COc1ccccc1OCC(=O)NCCSCc1ccc(Cl)cc1	·	·	2.2	·	·
Cc1nonc1NC(=O)CSc1nnc(-c2ccoc2C)n1CC(C)C	76.0*	0.9	19.5	14.5	0.2
O=S(=O)(c1cccc(-c2nnc(SCc3ccc(Cl)cc3)o2)c1)N1CCCCC1	69.4*	0.1	12.0	87.3*	0.3
CCN(CCO)c1ncnc2c1sc1nc(CC(C)C)c3c(c12)CC(C)(C)OC3	19.7	0.3	0.8	68.7*	0.8
COc1ccc(N(C(=O)c2ccco2)S(=O)(=O)c2ccccc2)cc1	87.0*	0.1	7.7	91.8*	0.1
CC1(C)Cc2ccccc2-c2nc(NCCO)n(-c3ccccc3)c(=O)c21	61.4*	0.7	3.6	34.6	0.4
Cc1ccc2nc(-c3ccc(NC(=O)CSc4ccccc4)cc3)[nH]c2c1	35.0	0.4	9.4	59.2*	0.7
CCN(CC)C(=O)CSC1=Nc2ccccc2C2=NC(c3ccccc3)C(=O)N12 (configuration not stated)	26.3	0.4	16.7	61.2*	0.7

Assay outcomes (PubChem)
